Data taken from the supplement of paper PMC10849652.
Targets with a hit are over-represented here; the source holds about 7,900 in all. About 0.6% of all pairs of compound and target were hits.

Assays:
Test in all cases: log2 fold change, soluble protein after heating vs DMSO (PISA); higher = thermal stabilisation; K562 cells, 10 uM, 30 min; active = over 0.2 and 3.5 SD of the protein, either way, in both replicates (recomputed)
bafetinib = compound: Cc1ccc(NC(=O)c2ccc(CN3CC[C@H](N(C)C)C3)c(C(F)(F)F)c2)cc1Nc1nccc(-c2cncnc2)n1 [bafetinib]
In short: (§1)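 Aliquots of K562 cells (2×10^6 cells/mL) treated with 10 μM compound for 30 min were heated for 3 min over 48°C-58°C. After pooling and extraction in PBS with 0.5% NP-40 at 4°C, soluble protein from a 21,000xg, 90 min spin was quantified by TMTpro 16plex LC-MS/MS with channel sums equalised. Thermal stability is expressed against control samples, from duplicates, as a log2 fold change.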

[1] = compound: Cc1cccc(CC(=O)N2CCc3c2ccc(-c2cn(C)c4ncnc(N)c24)c3F)n1
In short: as §1

nilotinib = compound: Cc1cn(-c2cc(NC(=O)c3ccc(C)c(Nc4nccc(-c5cccnc5)n4)c3)cc(C(F)(F)F)c2)cn1 [nilotinib]
In short: as §1

[2] = compound: Cc1nc(Nc2n[nH]c3c2CN(C(=O)N[C@H](CN(C)C)c2ccccc2)C3(C)C)c2sccc2n1
In short: as §1

dasatinib = compound: Cc1nc(Nc2ncc(C(=O)Nc3c(C)cccc3Cl)s2)cc(N2CCN(CCO)CC2)n1 [dasatinib]
In short: as §1

[3] = compound: Cc1ncc(-c2ccnc(Nc3ccc(S(C)(=O)=O)cc3)n2)n1C(C)C
In short: as §1

[4] = compound: Cn1cc(-c2ccc3c(c2)CCN3C(=O)Cc2cccc(C(F)(F)F)c2)c2c(N)ncnc21
In short: as §1

[5] = compound: Cn1cc(-c2ccc3nnc(C(F)(F)c4ccc5ncccc5c4)n3n2)cn1
In short: as §1

tipifarnib = compound: Cn1cncc1[C@@](N)(c1ccc(Cl)cc1)c1ccc2c(c1)c(-c1cccc(Cl)c1)cc(=O)n2C [tipifarnib]
In short: as §1

mubritinib = compound: FC(F)(F)c1ccc(/C=C/c2nc(COc3ccc(CCCCn4ccnn4)cc3)co2)cc1 [mubritinib]
In short: as §1

[6] = compound: NC(=O)Nc1cc(-c2cccc(F)c2)sc1C(=O)N[C@H]1CCCNC1
In short: as §1

[7] = compound: NC(=O)c1cnc(N[C@@H]2CCCC[C@@H]2N)nc1Nc1cccc(-n2nccn2)c1
In short: as §1

[8] = compound: NC1(c2ccc(-c3nc4ccn5c(=O)[nH]nc5c4cc3-c3ccccc3)cc2)CCC1
In short: as §1

[9] = compound: NCC(=O)Nc1ccc(-n2nc(C(F)(F)F)cc2-c2ccc3c(ccc4ccccc43)c2)cc1
In short: as §1

entinostat = compound: Nc1ccccc1NC(=O)c1ccc(CNC(=O)OCc2cccnc2)cc1 [entinostat]
In short: as §1

vorinostat = compound: O=C(CCCCCCC(=O)Nc1ccccc1)NO [vorinostat]
In short: as §1

citarinostat = compound: O=C(CCCCCCNC(=O)c1cnc(N(c2ccccc2)c2ccccc2Cl)nc1)NO [citarinostat]
In short: as §1

silmitasertib = compound: O=C(O)c1ccc2c(c1)nc(Nc1cccc(Cl)c1)c1ccncc12 [silmitasertib]
In short: as §1

[10] = compound: O=C1NC(=O)C(c2cnc3ccccn23)=C1c1cn2c3c(cc(F)cc13)CN(C(=O)N1CCCCC1)CC2
In short: as §1

[11] = compound: c1cc(OCCN2CCCCC2)cc(-c2n[nH]c3ccc(-c4nnc[nH]4)cc23)c1
In short: as §1

Measured: log2 fold change

ATP13A3 (UniProt Q9H7F0)
UniProt Q9H7F0, sequence (Q9H7F0 whole entry, looked up): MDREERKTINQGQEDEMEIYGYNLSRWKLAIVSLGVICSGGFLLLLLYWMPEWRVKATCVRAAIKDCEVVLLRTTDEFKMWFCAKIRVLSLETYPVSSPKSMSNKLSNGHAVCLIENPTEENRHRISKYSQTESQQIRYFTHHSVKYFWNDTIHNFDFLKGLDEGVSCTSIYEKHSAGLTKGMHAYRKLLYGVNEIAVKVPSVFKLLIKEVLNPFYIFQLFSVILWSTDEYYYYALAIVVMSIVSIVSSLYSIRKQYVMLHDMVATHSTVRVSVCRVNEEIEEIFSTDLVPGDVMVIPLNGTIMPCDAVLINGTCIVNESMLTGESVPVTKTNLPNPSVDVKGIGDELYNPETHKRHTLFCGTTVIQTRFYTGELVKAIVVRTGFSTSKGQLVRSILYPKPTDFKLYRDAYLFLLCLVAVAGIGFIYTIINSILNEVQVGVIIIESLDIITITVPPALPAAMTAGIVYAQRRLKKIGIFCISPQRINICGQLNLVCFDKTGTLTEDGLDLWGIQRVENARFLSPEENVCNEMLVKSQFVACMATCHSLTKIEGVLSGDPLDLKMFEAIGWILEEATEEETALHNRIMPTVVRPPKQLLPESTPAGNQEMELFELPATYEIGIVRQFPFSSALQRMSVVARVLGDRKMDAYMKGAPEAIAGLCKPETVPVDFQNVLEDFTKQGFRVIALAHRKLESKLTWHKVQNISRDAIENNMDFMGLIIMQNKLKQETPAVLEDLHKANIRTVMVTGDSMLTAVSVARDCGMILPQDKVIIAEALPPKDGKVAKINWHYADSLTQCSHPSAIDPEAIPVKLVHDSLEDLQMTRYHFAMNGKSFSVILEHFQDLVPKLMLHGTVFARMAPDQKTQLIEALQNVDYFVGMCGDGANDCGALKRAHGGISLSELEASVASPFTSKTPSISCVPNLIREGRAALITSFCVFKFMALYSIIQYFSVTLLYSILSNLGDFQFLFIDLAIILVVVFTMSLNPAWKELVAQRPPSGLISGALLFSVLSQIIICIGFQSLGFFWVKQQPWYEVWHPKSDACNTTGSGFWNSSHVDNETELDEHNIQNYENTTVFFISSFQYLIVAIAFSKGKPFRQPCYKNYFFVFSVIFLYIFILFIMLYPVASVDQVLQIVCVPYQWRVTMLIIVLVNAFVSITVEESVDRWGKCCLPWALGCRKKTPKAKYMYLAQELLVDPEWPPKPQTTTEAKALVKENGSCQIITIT
inactive: bafetinib -0.067 | [1] 0.116 | nilotinib -0.015 | [2] -0.06 | dasatinib 0.008 | [3] 0.024 | [4] -0.099 | [5] 0.002 | tipifarnib 0.098 | mubritinib -0.049 | [6] -0.072 | [7] 0.027 | [8] -0.082 | [9] 0.039 | entinostat 0.026 | vorinostat -0.026 | citarinostat -0.033 | silmitasertib 0.048 | [10] 0.02 | [11] -0.099

ADH5 (UniProt P11766)
UniProt P11766, sequence (P11766 whole entry, looked up): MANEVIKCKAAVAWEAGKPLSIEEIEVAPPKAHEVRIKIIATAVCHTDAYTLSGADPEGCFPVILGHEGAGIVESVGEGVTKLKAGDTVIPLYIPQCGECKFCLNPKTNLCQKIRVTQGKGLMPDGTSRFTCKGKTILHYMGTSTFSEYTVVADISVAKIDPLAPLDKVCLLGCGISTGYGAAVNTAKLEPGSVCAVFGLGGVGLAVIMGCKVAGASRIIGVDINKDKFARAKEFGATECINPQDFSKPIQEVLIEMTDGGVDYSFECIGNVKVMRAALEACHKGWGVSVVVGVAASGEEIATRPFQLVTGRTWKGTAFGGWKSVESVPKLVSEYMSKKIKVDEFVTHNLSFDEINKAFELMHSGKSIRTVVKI
inactive: bafetinib -0.009 | [1] 0.006 | nilotinib -0.013 | [2] 0.023 | dasatinib 0.036 | [3] 0.013 | [4] 0.021 | [5] -0.006 | tipifarnib -0.029 | mubritinib 0.028 | [6] 0.024 | [7] 0.002 | [8] -0.006 | [9] 0.021 | entinostat -0.031 | vorinostat -0.013 | citarinostat 0.015 | silmitasertib -0.026 | [10] -0.03 | [11] -0.016

BUB1B isoform 3 (UniProt O60566)
UniProt O60566, sequence (O60566 whole entry, looked up): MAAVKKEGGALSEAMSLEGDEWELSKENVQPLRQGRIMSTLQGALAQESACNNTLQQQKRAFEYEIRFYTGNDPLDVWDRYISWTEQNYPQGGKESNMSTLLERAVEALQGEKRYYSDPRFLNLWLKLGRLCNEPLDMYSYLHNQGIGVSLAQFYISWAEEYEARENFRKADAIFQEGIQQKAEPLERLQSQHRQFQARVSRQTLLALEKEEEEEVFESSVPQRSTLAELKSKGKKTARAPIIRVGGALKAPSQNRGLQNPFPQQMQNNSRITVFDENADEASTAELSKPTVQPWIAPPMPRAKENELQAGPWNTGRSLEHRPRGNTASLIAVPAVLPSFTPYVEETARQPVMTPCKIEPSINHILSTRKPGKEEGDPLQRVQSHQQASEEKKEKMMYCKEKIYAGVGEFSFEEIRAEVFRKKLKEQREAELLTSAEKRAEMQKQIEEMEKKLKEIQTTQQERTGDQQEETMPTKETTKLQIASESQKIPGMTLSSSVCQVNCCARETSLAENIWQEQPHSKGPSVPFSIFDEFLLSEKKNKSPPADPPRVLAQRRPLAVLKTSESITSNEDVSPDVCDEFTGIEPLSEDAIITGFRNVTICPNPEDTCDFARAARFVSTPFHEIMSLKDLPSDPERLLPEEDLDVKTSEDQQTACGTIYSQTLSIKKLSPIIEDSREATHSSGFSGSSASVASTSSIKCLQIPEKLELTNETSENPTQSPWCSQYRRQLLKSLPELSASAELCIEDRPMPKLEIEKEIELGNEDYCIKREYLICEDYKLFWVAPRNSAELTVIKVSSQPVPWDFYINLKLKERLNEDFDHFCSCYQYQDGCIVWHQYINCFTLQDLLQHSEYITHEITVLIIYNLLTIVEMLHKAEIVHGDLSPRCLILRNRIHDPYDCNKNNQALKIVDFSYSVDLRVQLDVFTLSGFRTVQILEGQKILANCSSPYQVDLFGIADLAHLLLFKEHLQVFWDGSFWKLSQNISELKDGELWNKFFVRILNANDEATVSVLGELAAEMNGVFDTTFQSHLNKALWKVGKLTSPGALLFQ
inactive: bafetinib 0.03 | [1] 0.107 | nilotinib -0.089 | [2] -0.142 | dasatinib -0.13 | [3] 0.02 | [4] 0 | [5] 0.017 | tipifarnib -0.114 | mubritinib 0.012 | [6] 0 | [7] -0.135 | [8] -0.113 | [9] -0.039 | entinostat 0.068 | vorinostat 0.124 | citarinostat 0.02 | silmitasertib 0.111 | [10] 0.026 | [11] 0

ATP5ME (UniProt P56385)
UniProt P56385, sequence (P56385 whole entry, looked up): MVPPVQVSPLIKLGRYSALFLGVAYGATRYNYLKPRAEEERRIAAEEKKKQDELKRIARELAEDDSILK
inactive: bafetinib -0.071 | [1] -0.051 | nilotinib 0.022 | [2] 0.008 | dasatinib 0.084 | [3] -0.046 | [4] 0.001 | [5] 0.103 | tipifarnib -0.031 | mubritinib 0.023 | [6] 0.003 | [7] -0.007 | [8] 0.057 | [9] -0.04 | entinostat 0.026 | vorinostat -0.027 | citarinostat -0.007 | silmitasertib -0.008 | [10] -0.037 | [11] -0.039

APOB (UniProt P04114)
inactive: bafetinib -0.316 | [1] 0.032 | nilotinib -0.132 | [2] 0.013 | dasatinib -0.213 | [3] 0.051 | [4] 0.071 | [5] -0.021 | tipifarnib -0.203 | mubritinib 0.011 | [6] -0.206 | [7] -0.387 | entinostat 0.042 | vorinostat -0.009 | citarinostat 0.015 | silmitasertib 0.068 | [10] 0.001 | [11] 0.056
active: [8] -0.621 | [9] -0.806

ABCC5 (UniProt O15440)
active: [2] -0.219
inactive: bafetinib -0.027 | [1] 0.068 | nilotinib -0.21 | dasatinib -0.035 | [3] -0.015 | [4] 0.017 | [5] 0.053 | tipifarnib -0.009 | mubritinib 0.124 | [6] 0.016 | [7] 0.088 | [8] -0.038 | [9] -0.005 | entinostat -0.017 | vorinostat 0.001 | citarinostat 0.114 | silmitasertib 0.008 | [10] -0.082 | [11] 0.12

ANKRD29 (UniProt Q8N6D5)
inactive: bafetinib 0.063 | [1] -0.027 | nilotinib -0.09 | [2] -0.057 | dasatinib -0.002 | [3] 0.053 | [4] 0.22 | [5] 0.133 | tipifarnib -0.223 | mubritinib 0.083 | [6] -0.044 | [7] -0.181 | [8] -0.337 | [9] -0.119 | entinostat -0.03 | vorinostat 0.061 | citarinostat -0.002 | silmitasertib 0.039 | [10] -0.2 | [11] -0.051

AKT1 (UniProt P31749)
UniProt P31749, sequence (P31749 whole entry, looked up): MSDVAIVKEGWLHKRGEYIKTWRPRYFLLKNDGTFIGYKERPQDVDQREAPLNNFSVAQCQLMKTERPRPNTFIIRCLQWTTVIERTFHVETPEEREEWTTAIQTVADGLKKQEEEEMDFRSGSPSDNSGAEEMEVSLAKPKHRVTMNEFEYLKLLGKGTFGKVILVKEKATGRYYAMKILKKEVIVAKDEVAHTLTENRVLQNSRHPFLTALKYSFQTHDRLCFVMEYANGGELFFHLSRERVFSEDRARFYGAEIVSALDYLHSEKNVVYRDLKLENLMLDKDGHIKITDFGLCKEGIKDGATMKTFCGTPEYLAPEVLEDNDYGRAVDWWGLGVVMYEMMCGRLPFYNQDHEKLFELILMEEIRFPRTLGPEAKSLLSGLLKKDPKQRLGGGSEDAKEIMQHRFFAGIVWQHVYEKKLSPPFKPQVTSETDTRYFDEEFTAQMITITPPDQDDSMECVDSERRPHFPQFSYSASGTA
active: [8] 1.61
inactive: bafetinib 0.041 | [1] 0.004 | nilotinib 0.033 | [2] -0.275 | dasatinib -0.416 | [3] -0.158 | [4] 0.048 | [5] 0 | tipifarnib -0.136 | mubritinib 0.033 | [6] -0.085 | [7] -0.276 | [9] -0.002 | entinostat 0.201 | vorinostat -0.024 | citarinostat 0.138 | silmitasertib 0.004 | [10] 0.1 | [11] 0.027

ATP5IF1 (UniProt Q9UII2)
UniProt Q9UII2, sequence (Q9UII2 whole entry, looked up): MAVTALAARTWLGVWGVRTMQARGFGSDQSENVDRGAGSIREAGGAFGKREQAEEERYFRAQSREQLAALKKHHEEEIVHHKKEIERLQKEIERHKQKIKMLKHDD
inactive: bafetinib -0.039 | [1] -0.101 | nilotinib -0.038 | [2] 0.005 | dasatinib 0.055 | [3] -0.042 | [4] -0.002 | [5] 0.094 | tipifarnib 0.059 | mubritinib 0.033 | [6] -0.039 | [7] -0.01 | [8] -0.02 | [9] 0.086 | entinostat -0.021 | vorinostat -0.07 | citarinostat -0.124 | silmitasertib -0.044 | [10] -0.092 | [11] 0.092

ALDH1B1 (UniProt P30837)
active: vorinostat 0.281
inactive: bafetinib 0.03 | [1] -0.018 | nilotinib 0.003 | [2] 0.014 | dasatinib -0.113 | [3] 0.131 | [4] 0.022 | [5] 0.034 | tipifarnib -0.018 | mubritinib 0.059 | [6] 0 | [7] -0.039 | [8] -0.065 | [9] -0.054 | entinostat -0.019 | citarinostat 0.051 | silmitasertib -0.037 | [10] -0.015 | [11] 0.058

ASS1 (UniProt P00966)
UniProt P00966, sequence (P00966 whole entry, looked up): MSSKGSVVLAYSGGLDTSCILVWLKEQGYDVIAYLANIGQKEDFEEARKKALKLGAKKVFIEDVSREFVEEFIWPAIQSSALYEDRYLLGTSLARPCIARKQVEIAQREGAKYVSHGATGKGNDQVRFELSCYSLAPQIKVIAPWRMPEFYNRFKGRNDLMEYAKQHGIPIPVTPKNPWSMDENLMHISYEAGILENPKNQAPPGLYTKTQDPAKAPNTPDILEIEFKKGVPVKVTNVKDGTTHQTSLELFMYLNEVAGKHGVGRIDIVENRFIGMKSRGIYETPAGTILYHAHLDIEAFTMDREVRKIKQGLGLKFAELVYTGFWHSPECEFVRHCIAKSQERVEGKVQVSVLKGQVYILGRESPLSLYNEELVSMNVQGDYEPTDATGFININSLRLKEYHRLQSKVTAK
inactive: bafetinib -0.113 | [1] -0.001 | nilotinib -0.017 | [2] 0.021 | dasatinib 0.013 | [3] -0.017 | [4] 0.093 | [5] 0.06 | tipifarnib 0.005 | mubritinib 0.009 | [6] -0.054 | [7] -0.184 | [8] -0.087 | [9] 0.026 | entinostat 0.096 | vorinostat -0.052 | citarinostat -0.037 | silmitasertib 0.02 | [10] -0.013 | [11] 0.013

ARPP19 (UniProt P56211)
UniProt P56211, sequence (P56211 whole entry, looked up): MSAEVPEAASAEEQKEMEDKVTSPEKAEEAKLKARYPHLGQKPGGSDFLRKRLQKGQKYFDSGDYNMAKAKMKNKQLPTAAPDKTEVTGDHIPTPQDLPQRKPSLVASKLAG
inactive: bafetinib -0.057 | [1] 0.005 | nilotinib 0.02 | [2] -0.041 | dasatinib 0.045 | [3] -0.004 | [4] 0.033 | [5] -0.022 | tipifarnib -0.055 | mubritinib 0.002 | [6] -0.049 | [7] -0.075 | [8] -0.019 | [9] 0.046 | entinostat 0.027 | vorinostat -0.038 | citarinostat 0.1 | silmitasertib 0 | [10] 0.026 | [11] -0.051

ALDH9A1 (UniProt P49189)
UniProt P49189, sequence (P49189 whole entry, looked up): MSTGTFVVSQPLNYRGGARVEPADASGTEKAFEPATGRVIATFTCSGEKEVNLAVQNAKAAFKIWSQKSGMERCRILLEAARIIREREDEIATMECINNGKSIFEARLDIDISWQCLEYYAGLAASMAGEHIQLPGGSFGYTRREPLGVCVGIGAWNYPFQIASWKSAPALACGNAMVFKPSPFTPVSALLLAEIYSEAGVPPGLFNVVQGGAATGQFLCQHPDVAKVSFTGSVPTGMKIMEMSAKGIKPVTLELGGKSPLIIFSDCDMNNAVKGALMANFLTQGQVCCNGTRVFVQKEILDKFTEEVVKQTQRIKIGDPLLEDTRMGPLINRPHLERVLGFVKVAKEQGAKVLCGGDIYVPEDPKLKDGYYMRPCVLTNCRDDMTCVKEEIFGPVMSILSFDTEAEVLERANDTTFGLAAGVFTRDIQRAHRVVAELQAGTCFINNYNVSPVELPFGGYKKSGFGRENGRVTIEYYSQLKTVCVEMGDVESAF
inactive: bafetinib 0.023 | [1] 0.071 | nilotinib -0.08 | [2] -0.046 | dasatinib -0.105 | [3] 0.019 | [4] 0.047 | [5] 0.044 | tipifarnib 0.099 | mubritinib -0.015 | [6] 0.079 | [7] 0.051 | [8] -0.024 | [9] 0 | entinostat -0.014 | vorinostat -0.209 | citarinostat -0.014 | silmitasertib -0.033 | [10] 0.025 | [11] 0.055

ALDH2 (UniProt P05091)
inactive: bafetinib 0.009 | [1] -0.02 | nilotinib 0.006 | [2] -0.016 | dasatinib -0.034 | [3] 0.019 | [4] 0.072 | [5] 0.059 | tipifarnib -0.005 | mubritinib 0.07 | [6] 0.012 | [7] -0.039 | [8] -0.046 | [9] -0.016 | entinostat -0.007 | citarinostat 0.043 | silmitasertib -0.038 | [10] -0.001 | [11] -0.023
active: vorinostat 0.216

ATP6V1H (UniProt Q9UI12)
UniProt Q9UI12, sequence (Q9UI12 whole entry, looked up): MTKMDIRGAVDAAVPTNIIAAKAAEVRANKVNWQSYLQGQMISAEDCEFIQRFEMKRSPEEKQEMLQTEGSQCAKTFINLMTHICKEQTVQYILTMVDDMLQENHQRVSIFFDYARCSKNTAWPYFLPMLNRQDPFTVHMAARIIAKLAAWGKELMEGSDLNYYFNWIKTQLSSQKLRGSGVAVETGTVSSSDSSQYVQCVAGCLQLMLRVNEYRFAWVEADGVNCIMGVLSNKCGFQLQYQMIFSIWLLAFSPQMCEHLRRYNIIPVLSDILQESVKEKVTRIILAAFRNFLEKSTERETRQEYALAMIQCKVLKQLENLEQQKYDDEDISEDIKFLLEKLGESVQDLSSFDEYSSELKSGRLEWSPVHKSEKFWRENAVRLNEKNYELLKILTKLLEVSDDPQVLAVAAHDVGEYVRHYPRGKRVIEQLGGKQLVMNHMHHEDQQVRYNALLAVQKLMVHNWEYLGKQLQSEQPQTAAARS
inactive: bafetinib -0.057 | [1] 0.037 | nilotinib -0.015 | [2] -0.016 | dasatinib -0.029 | [3] 0.049 | [4] 0.025 | [5] -0.013 | tipifarnib -0.01 | mubritinib 0.098 | [6] 0 | [7] -0.141 | [8] -0.201 | [9] -0.094 | entinostat 0.046 | vorinostat 0.032 | citarinostat 0.031 | silmitasertib 0.005 | [10] 0.025 | [11] -0.062

ACIN1 (UniProt Q9UKV3)
inactive: bafetinib 0.022 | [1] -0.037 | nilotinib 0.086 | dasatinib 0.016 | [3] -0.065 | [4] 0.117 | [5] -0.027 | tipifarnib 0.026 | mubritinib 0.049 | [6] -0.013 | [7] -0.038 | [8] 0.003 | [9] -0.062 | entinostat -0.024 | vorinostat 0.035 | citarinostat 0.035 | silmitasertib -0.124 | [10] 0.013 | [11] -0.084
active: [2] -0.444
